Rows were chosen to be rich in hits. Some 10% of all compounds tested hit in one or more screens of this group.
RORgamma inh: inhibitors of mouse ROR gamma transcriptional activity. 5.4% of 310,000 active. P51450. Potency, µM (titrated, usually from 53.6 µM), hits mostly inhibitors. Drosophila S2 Gal4-RORgamma UAS-luciferase reporter, 20 h. AID 2551; further: nearly all actives have a fitted effect of over 60% in size
Target sequence (P51450 whole entry, looked up, the tested form may be a part): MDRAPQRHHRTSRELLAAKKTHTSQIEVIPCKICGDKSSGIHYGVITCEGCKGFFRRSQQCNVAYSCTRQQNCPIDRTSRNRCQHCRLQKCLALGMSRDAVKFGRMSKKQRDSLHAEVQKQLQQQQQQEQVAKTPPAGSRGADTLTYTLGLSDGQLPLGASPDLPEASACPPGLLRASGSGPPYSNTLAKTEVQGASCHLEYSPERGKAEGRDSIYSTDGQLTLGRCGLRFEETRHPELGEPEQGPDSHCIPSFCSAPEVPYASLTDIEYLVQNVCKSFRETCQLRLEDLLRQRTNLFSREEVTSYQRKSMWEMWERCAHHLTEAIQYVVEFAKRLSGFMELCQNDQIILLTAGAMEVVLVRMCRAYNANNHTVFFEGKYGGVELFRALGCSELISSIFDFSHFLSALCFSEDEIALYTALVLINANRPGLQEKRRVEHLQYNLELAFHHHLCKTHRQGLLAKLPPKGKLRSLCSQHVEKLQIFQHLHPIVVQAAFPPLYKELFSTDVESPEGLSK
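Luciferase reporter read in Schneider cells carrying Gal4-RORγ (mouse) and UAS-Photinus luciferase; cells given compound 1 h before 700 uM copper sulfate induction, then incubated 20 h at ambient temperature.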
ELG1 DNA repair: ELG1-dependent DNA repair inhibition | HEK293T ELG1-luciferase reporter, luminescence, 16 h; DNA damage induced by 5-fluorouridine | Potency, µM (doses to about 46.1 µM), actives largely listed as inhibitors | 2.3% of 330,000 active | AID 504467; further: nearly all actives have a fitted effect of over 55% in size
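5-Fluorouridine DNA damage + compound/DMSO, 2,000 cells/well, 16 h, 37 °C/5% CO2. ONE-Glo, 30 min RT, luminescence. Readout = decrease in reporter signal.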
MCF10A rerep: inducers of DNA re-replication in MCF 10A breast cells; MCF 10A DNA re-replication, Hoechst nuclear intensity, 48 h; Potency, µM (top dose mostly 46.1 µM), usual class: activators; 2.9% of 350,000 active; AID 624296; further: nearly all actives have a fitted effect of over 50% in size
Gal4-VP16 FLuc: Gal4-VP16 reporter inhibition counter-screen | Drosophila S2 Gal4-VP16 UAS-luciferase, luminescence, 20 h | Potency, µM (doses to about 53.6 µM), most hits filed as inhibitors | 3.5% of 310,000 active;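 further: Gal4-VP16 expression switched on by copper sulfate through the metallothionein promoter; nearly all actives have a fitted effect of over 50% in size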
SW480 rereplic: inducers of DNA re-replication in SW480 colon cancer cells | Potency, µM (highest dose often 46.1 µM), actives largely listed as activators | 1.8% of 340,000 active | SW480 DNA re-replication, Hoechst DNA content imaging, 48 h; further: nearly all actives have a fitted effect of over 55% in size
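Quantitative HTS format with DMSO vehicle controls; 48 hr drug incubation at 37 C, then 40 min Hoechst staining and scanning imager measurement at 405 nm excitation.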
Large screens that a line does not name were inactive. The call rests on the fitted dose curve; in most records, active means well fitted curve in the direction sought with a large enough effect; inconclusive means small, poorly fitted or top-dose-only effect, or another doubt; inactive means no such curve, though single readings can be large; an effect the other way counts as inactive or inconclusive.

CS(=O)(=O)c1ccc(N)c(SSc2cc(S(C)(=O)=O)ccc2N)c1	MCF10A rerep 3.7µM (no result: RORgamma inh, Gal4-VP16 FLuc)
COc1ccc(CN2C(=O)c3cccnc3C2=O)cc1S(=O)(=O)NCc1ccco1	MCF10A rerep inconclusive
CC(=O)c1cccc(NC(=S)NNC(=O)c2ccco2)c1	ELG1 DNA repair inconclusive
O=C(NCC1COc2ccccc2O1)c1ccc(NC(=O)C(c2ccccc2)c2ccccc2)cc1 (configuration not stated)	RORgamma inh inconclusive, ELG1 DNA repair inconclusive, MCF10A rerep inconclusive, SW480 rereplic 23.1µM
O=C(O)c1ccn2c(C(=O)c3ccc(Cl)cc3)c(-c3ccccc3)cc2c1	MCF10A rerep inconclusive
Cc1cccc(OCC(=O)Nc2ccncc2)c1	none (no result: RORgamma inh, ELG1 DNA repair, Gal4-VP16 FLuc)
CC(C)OCCCNC(=O)c1ccncc1	none
O=C(O)CNc1ccccc1C(=O)O	ELG1 DNA repair 21µM, SW480 rereplic inconclusive
CCCCSCc1nc2ccccn2c1Br	RORgamma inh 11µM, ELG1 DNA repair inconclusive
COc1ccc(/C=C2\Sc3ccc(C(=O)N4CCc5ccccc5C4)cc3N(C)C2=O)cc1	RORgamma inh inconclusive (no result: MCF10A rerep, SW480 rereplic)
CC[C@H](C)C(C(=O)N1CCN(C(=O)OC(C)(C)C)CC1)n1cc(C(CC(C)C)NC(=O)OC(C)(C)C)nn1 (some centres not stated)	ELG1 DNA repair inconclusive
Cc1ccc(/C=N/N(C)S(=O)(=O)c2ccc(C)cc2)cc1	Gal4-VP16 FLuc 18µM
CC(=O)Nc1ccc(CN2CCN(C3CCCC3)C(CCO)C2)cc1 (configuration not stated)	MCF10A rerep 2.6µM
C=CCn1c(-c2cccc3ccccc23)n[nH]c1=S	RORgamma inh 3.55µM, Gal4-VP16 FLuc 10µM
COc1cc([N+](=O)[O-])cc(/C=N/NC(=O)C(C)Nc2cccc(C)c2)c1O (configuration not stated)	RORgamma inh 0.89µM, MCF10A rerep inconclusive, Gal4-VP16 FLuc 1.1µM (no result: SW480 rereplic)
CCN1CCN(c2ncnc3scc(-c4ccc(OC)cc4)c23)CC1	ELG1 DNA repair inconclusive
O=C(CSc1nc2ccccc2s1)NNC(=O)Nc1ccc(Cl)c(Cl)c1	RORgamma inh inconclusive, MCF10A rerep inconclusive
Cc1cc(C)n(CC(=O)N/N=C/c2ccccn2)n1	SW480 rereplic inconclusive
CN(C(=O)COC(=O)c1cc(S(=O)(=O)N2CCCCC2)ccc1Cl)c1ccccc1	ELG1 DNA repair inconclusive (no result: RORgamma inh, Gal4-VP16 FLuc)
CC(=O)c1c(C)[nH]c(C(=O)Nc2nc(C)cs2)c1C	RORgamma inh 4.5µM, ELG1 DNA repair inconclusive, Gal4-VP16 FLuc 10µM
Cc1ccc(C)c(N2CCN(C(=S)Nc3ccc4nc(N5CCOCC5)cc(C)c4c3)CC2)c1	RORgamma inh 5.6µM, MCF10A rerep 16µM, Gal4-VP16 FLuc inconclusive, SW480 rereplic inconclusive
CN(C)/C=N/c1nc2ccc3c(c2s1)CCCC3	RORgamma inh 10µM, ELG1 DNA repair inconclusive
O=C1CCC(C(=O)N2CCSCC2)CN1Cc1cccc(C(F)(F)F)c1 (configuration not stated)	none
CC(C)C(=O)NC(=S)N1CCc2ccccc21	RORgamma inh 8.91µM, Gal4-VP16 FLuc inconclusive, SW480 rereplic inconclusive
CCOc1ccc(S(=O)(=O)N2CCN(C(=O)C3CCC3)CC2)cc1	none (no result: RORgamma inh, Gal4-VP16 FLuc)
COc1ccccc1C(=O)Nc1ccnn1C1CCN(C(=O)c2ccoc2C)CC1	none
CCOC(=O)C1CCN(C(=O)Cn2ncc3c([nH]c4ccccc43)c2=O)CC1	none
O=C(COC(=O)CC1CCCC1)Nc1ccccc1[N+](=O)[O-]	none (no result: RORgamma inh, Gal4-VP16 FLuc)
CN(C)C(=O)CSc1ccc(S(=O)(=O)N2CCCC2)cn1	ELG1 DNA repair inconclusive (no result: RORgamma inh, Gal4-VP16 FLuc)
COc1cc(S(=O)(=O)NC2CCSc3ccccc32)ccc1NC(C)=O (configuration not stated)	SW480 rereplic inconclusive
COc1cccc(C(C)NC(=S)NCc2ccc(F)cc2)c1 (configuration not stated)	RORgamma inh 5.01µM, Gal4-VP16 FLuc 8.91µM
CCC(C)Sc1ccc([C@@H]2[C@@H]3C(=O)N(C)C(=O)[C@@H]3[C@]3(C(=O)OC)CCCCN23)cc1 (some centres not stated)	none (no result: RORgamma inh, Gal4-VP16 FLuc)
COc1ccc(OC)c(/C=N\NC(=O)c2cc3c(ccc4ccccc43)o2)c1	ELG1 DNA repair 16µM, MCF10A rerep inconclusive
CCC(=O)Nc1ccc(-c2cc(-c3ccccc3)nc(-c3ccc(NC(=O)CC)cc3)n2)cc1	RORgamma inh 8.9µM, MCF10A rerep inconclusive, Gal4-VP16 FLuc 7.1µM
Cc1c(Cl)cccc1NC(=S)Nc1ccccn1	RORgamma inh 1µM, Gal4-VP16 FLuc inconclusive
O=C1C2CCCN2C(c2ccc(Cl)cc2)N1c1nccs1 (configuration not stated)	RORgamma inh 12.6µM
CC1CC(C)(C)NC(=S)N1CCCC(=O)Nc1ccccc1F (configuration not stated)	RORgamma inh 18µM
CC(=O)c1c(C)[nH]c(C(=O)Nc2cc(C)cc(C)c2)c1C	RORgamma inh inconclusive, ELG1 DNA repair inconclusive, MCF10A rerep inconclusive
CCOC(CNC(=O)CN1C(=O)COc2ccc(S(=O)(=O)N3CCCC3)cc21)OCC	none
CC(=O)NC12CC3CC(C1)CC(C(=O)N(C)CC(=O)Nc1ccccc1Cl)(C3)C2	none (no result: RORgamma inh, Gal4-VP16 FLuc)
O=C(Cc1cccc2ccccc12)N/N=C/c1ccc2cccc(O)c2n1	RORgamma inh 13µM, MCF10A rerep inconclusive, Gal4-VP16 FLuc inconclusive
Cc1ccccc1C(=O)Nc1nncs1	ELG1 DNA repair inconclusive
O=C(O)CCN1C(=O)c2ccc(NC(=O)c3cccs3)cc2C1=O	MCF10A rerep 20.6µM
O=C(COc1ccc(/C=C\[N+](=O)[O-])cc1)N1CCOCC1	ELG1 DNA repair inconclusive
CC(C)CNS(=O)(=O)c1ccc(CCC(=O)NC2CCCC2)cc1	MCF10A rerep 1µM
